# Measured values published in PubChem BioAssay.
# The source made the active and inactive calls.
# Assays:
# Albumin (Bos taurus) = Albumin (Bos taurus) (UniProt P02769); experiment: compounds binding labelled BSA control protein – biochemical, small-molecule microarray, Alexa647 label, 635/667 nm fluorescence, artefact control for SMM control protein annotation, profiling panel (AID 1118); settings: BSA-A647 binding, fluorescence 635 nm, higher = more signal;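 further: score merges 667 nm emission intensity and signal-to-noise per printed compound spot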
# Albumin (Bos taurus), sequence (P02769 whole entry, looked up): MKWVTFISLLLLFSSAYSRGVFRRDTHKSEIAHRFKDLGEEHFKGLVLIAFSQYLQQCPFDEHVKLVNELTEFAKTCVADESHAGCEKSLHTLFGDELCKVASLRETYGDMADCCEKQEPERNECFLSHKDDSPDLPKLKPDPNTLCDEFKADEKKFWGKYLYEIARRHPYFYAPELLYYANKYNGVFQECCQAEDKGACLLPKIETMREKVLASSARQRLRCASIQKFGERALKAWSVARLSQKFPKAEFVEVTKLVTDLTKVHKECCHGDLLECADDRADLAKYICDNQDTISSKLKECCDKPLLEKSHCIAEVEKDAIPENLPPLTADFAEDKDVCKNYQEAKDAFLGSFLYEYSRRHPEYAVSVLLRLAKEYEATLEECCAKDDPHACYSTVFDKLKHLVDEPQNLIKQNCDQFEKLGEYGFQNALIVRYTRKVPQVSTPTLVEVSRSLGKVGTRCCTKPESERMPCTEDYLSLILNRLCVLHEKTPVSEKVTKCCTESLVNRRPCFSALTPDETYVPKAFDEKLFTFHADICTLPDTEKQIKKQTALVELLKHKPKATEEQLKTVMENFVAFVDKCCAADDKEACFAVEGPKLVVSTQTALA
# [1] = probe aXIP binding to arrayed compounds – biochemical, NeuroSMM set, 635/667 nm fluorescence, primary screen (AID 1119); settings: small-molecule microarray, higher = more signal, called active from +8 up or from −8 down;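 further: probe is the protein aXip251-270 applied at 1 µg/mL to compound-printed slides; binding of probe to printed compounds measured as 667 nm fluorescence plus signal to noise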
# [2] = probe aNOTCH3 binding on compound microarray – biochemical, small-molecule microarray, 635/667 nm fluorescence, primary screen (AID 1120); settings: higher = more signal;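 further: probe is a biotin-tagged antibody raised against NOTCH3 rather than NOTCH3 protein; score merges spot fluorescence near 667 nm with spot signal to noise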
# [3] = probe aNOTCH2 binding on compound microarray – biochemical, small-molecule microarray, 635/667 nm fluorescence, primary screen (AID 1121); settings: higher = more signal;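 further: score merges feature fluorescence read at 667 nm with its signal to noise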
# [4] = molecular target: Carbonic anhydrase 2 (Homo sapiens) (UniProt P00918); experiment: compounds binding carbonic anhydrase 2 – biochemical, small-molecule microarray, Alexa647-labelled CAII, profiling panel (AID 1122); settings: CAII-A647 binding fluorescence, higher = more signal
# [5] = COS7 lysate on small-molecule microarray, probe aHis, 635 nm (AID 1123); settings: COS7 cell lysate, fluorescence, higher = more signal;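 further: z-score combines 667nm fluorescence intensity with signal-to-noise per printed compound spot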
# [6] = probe aLAP1 signal on lysate-treated microarray – cell lysate, small-molecule microarray, COS7 lysate, primary screen (AID 1124); settings: probe aLAP1, fluorescence, higher = more signal;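 further: lysate comes from COS7 cells expressing LAP1 and is applied at 0.3 µg/mL; score merges spot fluorescence near 667 nm with signal-to-noise over triplicate slides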
# Sam68 (KHDRBS1) = experiment: compounds binding KHDRBS1 protein – biochemical, small-molecule microarray, 635 nm fluorescence, primary screen (AID 1125); settings: higher = more signal;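 further: score merges 667 nm channel intensity with signal to noise over triplicate slides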
# [7] = tested on: Chordin-like protein 2 (CHRDL2); experiment: compounds binding chordin-like 2 – biochemical, small-molecule microarray, 635 nm fluorescence, primary screen (AID 1126); settings: fluorescence 635 nm, higher = more signal;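 further: printed compound slides probed with Chrdl2 protein at 4 µg/mL for 1 h at 4 C; score merges 667 nm emission intensity with signal to noise over three replicate slides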
# [8] = molecular target: Concanavalin-A (Canavalia ensiformis) (UniProt P02866); experiment: compounds binding concanavalin A lectin – biochemical, small-molecule microarray, Alexa647 label, 635 nm, artefact control for SMM control protein annotation, primary screen (AID 1127); settings: ConA-A647 binding fluorescence, higher = more signal;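 further: z combines 667 nm emission intensity with signal-to-noise across three replicate slides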
# Concanavalin-A (Canavalia ensiformis), sequence (P02866 whole entry, looked up): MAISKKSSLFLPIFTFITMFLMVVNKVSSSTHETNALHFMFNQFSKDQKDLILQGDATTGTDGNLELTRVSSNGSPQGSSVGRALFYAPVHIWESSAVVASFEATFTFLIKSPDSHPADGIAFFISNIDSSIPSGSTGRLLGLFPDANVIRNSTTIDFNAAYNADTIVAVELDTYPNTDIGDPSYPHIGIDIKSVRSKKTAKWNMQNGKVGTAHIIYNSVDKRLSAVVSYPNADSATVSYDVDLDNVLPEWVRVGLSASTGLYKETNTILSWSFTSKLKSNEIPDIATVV
SMILES,composite z-score (Albumin (Bos taurus)),composite Z-score [1],composite z-score [2],composite z-score [3],composite z-score [4],composite z-score [5],composite z-score [6],composite z-score (Sam68 (KHDRBS1)),composite z-score [7],composite z-score [8]
CCCC=C(CCC)[C@@H](NC(=O)CCc1ccccc1)c1ccc(C(F)(F)F)cc1,0.964,-0.1 (inactive),0.265,-0.0095,0.58,2.82,0.0364,1.27,-0.153,1.1
C[C@@]12COC[C@]13C=C(Br)[C@H](C2)[C@@]1(CO1)C3=O,-0.717,0.112 (inactive),-0.315,-0.124,-0.643,-0.47,0,-1.91,-0.211,-0.858
[N-]=[N+]=Nc1ccccc1C[C@]1(C(=O)O)N=C(c2ccc(OCCCO)cc2)O[C@H]1c1ccccc1N=[N+]=[N-],0.893,0.644 (inactive),0.293,0.166,0.57,2.84,0.871,1.32,0.135,1.13
CC1(C)C(=O)C(c2ccccc2)=C2CN3C(=O)N(CCc4ccccc4)C(=O)C3(Cc3ccc(F)cc3)C=C21 (stereo not given),0.471,0.0294 (inactive),0.781,0.246,0.0225,1.39,0.155,0.222,-1.21,0.477
COc1ccc([Si](C)(C)[C@@H]2[C@@H](CCn3cc([C@H](O)c4ccccc4)nn3)O[C@]3(C(=O)N(c4ccccc4)c4ccccc43)[C@H]2C)cc1,-0.591,-0.424 (inactive),-0.145,-0.131,0.0028,0.233,-0.232,0.548,-0.063,0.503
CCc1cccc(NC(=O)O[C@H]2[C@H](OC(=O)Nc3ccccc3)[C@H](OC(=O)Nc3ccccc3)[C@@H](OC)O[C@@H]2CO)c1,0.902,1.21 (inactive),0.211,-0.0481,0.663,2.57,0.814,1.29,-0.539,1
COc1cc(NN2C(C(O)C3CCCCC3)C=CC3C(=O)N(C)C(=O)C32)cc(OC)c1OC (stereo not given),1.04,1.37 (inactive),0.678,0.22,0.424,2.78,0.339,1.32,-0.531,1.15
C=C(/C(=C/C[C@@H](OC(C)=O)c1ccc(OCCO)cc1)c1cc(C(=O)OC)ccc1OC)C(C)C,0.296,0.185 (inactive),-0.0417,-0.127,0.735,0.303,1.2,0.938,-0.137,0.697
COC(=O)C(CC#Cc1ccc2c(c1)[C@]1(C(=O)N2)[C@H](c2ccc(O)cc2)N2[C@H](c3ccccc3)[C@H](c3ccccc3)OC(=O)[C@H]2[C@@H]1C(=O)N1CCCCCCC1)C(=O)OC,0.631,1.71 (inactive),1.29,-0.0586,0.816,2.46,1.18,1.29,1.13,1.14
C=CC1c2cc(O)c(OC)cc2CCN1Cc1ccc([N+](=O)[O-])o1 (stereo not given),0.576,0.402 (inactive),0.136,-0.0708,0.847,2.05,1.1,0.358,-0.807,0.103
C=CCN1C(=O)[C@@]2(O[C@@H](CCO)[C@H]([Si](C)(C)c3ccc(OC)cc3)[C@H]2C)c2cc(N3CCOC3=O)ccc21,0.729,0.0117 (inactive),-0.0647,-0.127,0.483,-0.617,0.155,0.329,-0.403,0.993
O=C1O[C@H](c2ccccc2)[C@H](c2ccccc2)N2[C@H]1[C@@H](C(=O)N1CCCCCCC1)[C@]1(C(=O)Nc3ccc(C#CC4(O)CCCCCC4)cc31)[C@H]2c1ccccc1OCCO,0.573,9.08 (active),2.18,1.13,1.02,5.1,1.42,1.34,1.73,0.952
CCCCC(=C=CC[C@H](O)c1ccc(OCCO)cc1)C[C@H](O)c1cc(Cl)cc(Cl)c1O,0.377,0.671 (inactive),-0.0178,-0.133,0.456,0.271,0.163,0.805,0.44,0.72
C=C/C=C/[C@@H]1C(=C)CN([C@@H](Cc2ccccc2)C(=O)OC)[C@H]1[C@@H](O)Cc1ccccc1,0.0797,0.3 (inactive),-0.0343,-0.115,0.311,1.07,0.137,1.09,0.177,0.861
C=C(/C(=C/C[C@@H](OC(=O)c1ccncc1)c1cccc(OCCO)c1)c1cnc2ccccc2c1)C(C)C,0.701,0.414 (inactive),0.178,-0.0689,0.976,1.69,1.38,1.21,1.24,1.2
COC(=O)[C@@]1(Cc2ccccc2CN=[N+]=[N-])N=C(c2ccc(OCCCO)cc2)O[C@H]1c1ccccc1,0.0186,0.951 (inactive),0.177,0.0919,0.645,2.52,0.717,0.711,0.4,0.686

SMILES,composite z-score (Albumin (Bos taurus)),composite Z-score [1],composite z-score [2],composite z-score [3],composite z-score [4],composite z-score [5],composite z-score [6],composite z-score (Sam68 (KHDRBS1)),composite z-score [7],composite z-score [8]
C=CCC(OC(C)=O)[C@@H]1[C@@H](N(Cc2ccc(-c3cccc(C(F)(F)F)c3)o2)C(=O)c2ccc(C)cc2)c2cc(OCCCO)ccc2N1C(=O)Cc1ccc(OC)cc1 (stereo not given in full),-0.356,0.899 (inactive),-0.0311,-0.194,-0.26,-0.333,-0.27,-0.367,0.186,0.0203
NC(=O)[C@H]1[C@@H]2C(=O)O[C@@H](c3ccccc3)[C@@H](c3ccccc3)N2[C@@H](c2ccc(O)cc2)[C@]12C(=O)Nc1ccccc12,0.295,0.355 (inactive),-0.307,-0.173,0.769,-0.115,0.0182,-0.783,-1.22,-0.411
O=C(CS)NCCCCCNC(=O)[C@@H]1C[C@@H]2C(=O)N[C@@H](Cc3ccccc3)C(=O)N2[C@@H]1c1cccc(OCCO)c1,-0.884,-0.32 (inactive),-0.638,-0.446,0.665,2.7,0.426,1.34,0.914,1.13
CC(C)C(=C=CC[C@@H](O)c1cccc(OCCO)c1)C[C@@H](O)COCc1ccccc1,0.15,-1.39 (inactive),-0.0708,-0.0865,0.763,0.75,0.102,-0.0876,-0.456,0.346
COc1cc(NN2C(C(O)c3ccccc3)C=CC3C(=O)N(C)C(=O)C32)cc(OC)c1OC (stereo not given),0.566,1.13 (inactive),0.12,-0.0817,0.781,1.73,0.481,1.3,-0.179,0.659
O=C1O[C@H](c2ccccc2)[C@H](c2ccccc2)N2[C@H]1[C@@H](C(=O)O)[C@]1(C(=O)Nc3ccc(C#CC4(O)CCCCCC4)cc31)[C@H]2c1ccc(O)cc1,0.143,0.25 (inactive),-0.15,-0.0999,0.811,0.609,0.0189,0.553,0.224,0.437
CCOC(=O)C[C@H]1[C@H](OC(=O)c2ccccc2-c2ccccc2)[C@@H](NC(=O)c2ccc3ccccc3n2)c2cc(OCCCO)ccc2N1C(=O)c1ccccc1,-0.321,0.311 (inactive),0.038,-0.14,0.286,0.824,-0.0982,1.33,0.374,0.37
COc1ccc([Si](C)(C)[C@H]2[C@H](CCO)O[C@@]3(C(=O)N(Cc4ccc(N5C(=O)c6ccccc6Oc6ccccc65)cc4)c4ccccc43)[C@@H]2C)cc1,-0.0162,-0.291 (inactive),-0.0212,-0.204,0.0539,0.648,-0.299,-0.652,-0.348,-0.352
CCOC(=O)C1=CCC(c2ccccc2)N(S(=O)(=O)c2ccc([N+](=O)[O-])cc2)C1 (stereo not given),0.193,-0.275 (inactive),-0.0077,-0.108,0.0862,1.07,0.173,0.439,0.0332,-0.104
CC(C)CNC(=O)[C@@]1(c2ccc([N+](=O)[O-])cc2)CC(=O)N(C2CCCCC2)[C@@H]1c1ccc(CO)cc1,0.819,1.08 (inactive),-0.191,-0.123,0.714,2.05,0.571,0.244,0.0971,0.213
O=c1cccc(-c2ccc(F)cc2)o1,0.445,-0.261 (inactive),0.176,-0.0527,-0.114,-0.218,0.403,0.501,0.556,0.354
CN1C(=O)C2C=CC(C(O)c3ccc(I)cc3)N(Nc3ccccc3)C2C1=O (stereo not given),0.939,0.412 (inactive),0.323,-0.0389,0.547,1.91,0.595,1.14,0.569,1.15
[N-]=[N+]=Nc1ccccc1C[C@]1(C(=O)O)N=C(c2ccc(OCCCO)cc2)O[C@H]1c1ccccc1,0.784,0.0778 (inactive),-0.0316,-0.121,0.601,2.58,0.266,0.822,-1.09,0.552
COCCOC(=O)N1C(=O)[C@@]2(c3cc(C#CCNC(N)=O)ccc31)[C@H](c1ccc(O)cc1)N1[C@H](c3ccccc3)[C@H](c3ccccc3)OC(=O)[C@H]1[C@@H]2C(=O)N1CCN(c2ncccn2)CC1,0.678,0.529 (inactive),0.344,-0.175,0.506,2.41,0.566,1.27,0.279,1.1
C=CCN1C(=O)[C@]2(O[C@H](CCO)[C@@H]([Si](C)(C)c3ccc(OC)cc3)[C@@H]2C)c2cc(NC(=O)c3ccc(OC)cc3)ccc21,-0.296,0.0866 (inactive),-0.0017,-0.108,0.216,0.13,0.0305,1.04,0.878,0.689
